From PubChem BioAssay
Mtb hypoxia rep: PubChem AID 1159583; M. tuberculosis hypoxia-regulated fluorescent reporter, fluorescence; fluorescence inhibition, % (no concentration beside the values); actives 0.1% (n = 300,000); in the data active means fluorescence inhibition mostly above about 23%, no sharp cut-off; inactive means mostly below about 17%
FadD28 binding: inhibitors of FadD28 bisubstrate probe binding, primary screen, biochemical, fluorescence polarization, single point; Mycobacterium tuberculosis FadD28 fatty-acid-AMP ligase; inhibition, % at 12.5 µM; actives 0.22% (n = 360,000); AID 588549, 2011; in the data active means inhibition above about 8.5%, passing the limit was not always enough
Rv3671c protease: Rv3671c serine protease inhibitors, primary screen, biochemical, fluorescence polarization, M. tuberculosis H37Rv; P9WHR9; inhibition, % at 5.96 µM; actives 0.048% (n = 320,000); AID 2606, 2010; in the data active means inhibition above about 38%;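 further: extracellular domain of Rv3671c used as enzyme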
UGM FP inh: M. tuberculosis UGM enzyme inhibitors, primary screen, biochemical, fluorescence polarization, single point | inhibition, % at 10 µM | purified UGM, fluorescence polarization probe displacement | actives 0.06% (n = 320,000) | AID 504406, 2011; in the data active means inhibition above about 10%, passing the limit was not always enough
Target sequence (P9WIQ1 whole entry, looked up): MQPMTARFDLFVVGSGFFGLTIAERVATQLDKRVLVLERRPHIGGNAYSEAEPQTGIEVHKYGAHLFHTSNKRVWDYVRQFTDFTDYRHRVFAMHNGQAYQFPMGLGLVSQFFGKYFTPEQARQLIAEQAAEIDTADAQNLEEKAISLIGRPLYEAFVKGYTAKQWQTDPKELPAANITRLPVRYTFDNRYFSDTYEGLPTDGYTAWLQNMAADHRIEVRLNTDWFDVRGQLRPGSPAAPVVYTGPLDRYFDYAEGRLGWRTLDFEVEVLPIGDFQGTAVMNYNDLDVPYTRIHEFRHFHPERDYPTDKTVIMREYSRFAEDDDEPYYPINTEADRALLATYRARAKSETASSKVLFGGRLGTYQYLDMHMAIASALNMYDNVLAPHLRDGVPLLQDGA
Mtb FBA inh: Mtb FBA enzyme inhibitors, primary screen, biochemical, fluorescence, strain H37Rv | purified M. tuberculosis FBA, fluorescence read-out | inhibition, % at 1 µM | actives 2.3% (n = 360,000) | AID 588726, 2011
Target sequence (P9WQA3 whole entry, looked up): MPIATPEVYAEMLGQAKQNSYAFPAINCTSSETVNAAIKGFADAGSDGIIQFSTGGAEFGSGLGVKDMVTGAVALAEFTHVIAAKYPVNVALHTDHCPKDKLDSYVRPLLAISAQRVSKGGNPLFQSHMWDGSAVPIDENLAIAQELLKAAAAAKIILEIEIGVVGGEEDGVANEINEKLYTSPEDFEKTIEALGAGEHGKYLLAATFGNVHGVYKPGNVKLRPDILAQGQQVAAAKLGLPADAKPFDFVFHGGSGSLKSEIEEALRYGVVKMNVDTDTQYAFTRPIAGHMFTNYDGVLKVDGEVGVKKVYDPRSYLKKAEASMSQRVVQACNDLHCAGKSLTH
GDH-TPI counter-1: GDH-TPI coupling enzyme inhibitors, primary screen, artefact control for M. tuberculosis FBA inhibitor project, biochemical, absorbance, full deck. actives 1.2% (n = 360,000). inhibition, % at 4.8 µM. AID 588335, 2011. GDH-TPI coupled enzyme counterscreen, NADH absorbance; in the data active means inhibition above about 30%
Mtb FBA inh conf: M. tuberculosis aldolase blockers, biochemical, fluorescence, strain H37Rv, confirmation; AID 651616, 2012; actives 78% (n = 5,600); shares compounds with Mtb FBA inh; inhibition, % at 1 µM; purified M. tuberculosis FBA, fluorescence read-out
GDH-TPI counter-2: GDH-TPI coupling enzyme inhibitors, artefact control for M. tuberculosis FBA inhibitor project, biochemical, fluorescence, high throughput. shares compounds with Mtb FBA inh. GDH-TPI coupled enzyme counterscreen. inhibition, % at 1 µM. actives 81% (n = 5,600). AID 652141, 2013; in the data active means inhibition above about 10%
GDH-TPI DR: GDH-TPI coupling enzyme inhibitors, dose response, artefact control for M. tuberculosis FBA inhibitor project, biochemical, fluorescence, IC50. shares compounds with Mtb FBA inh. GDH-TPI coupled enzyme assay, artifact counterscreen. IC50, µM. actives 79% (n = 170); call rule not given here
Of the large screens only hits and unclear results are named; the others gave an inactive call (follow-up assays come after a bar, where shown); ! = a repeat was not active. Compounds with a hit are over-represented: about 3.5% of the library has one in this group of screens. Unless noted, no stated cut-off is given here; in the data, active means inhibition above about 27%; inactive means the rest.

CC1=C(C#N)C(/C=N/OCc2ccc(Cl)cc2)CC(=O)N1 (centres undefined)	Mtb FBA inh 35.2 (no result: Mtb hypoxia rep) | Mtb FBA inh conf inactive | GDH-TPI counter-2 17.3
CN(C)CCNC(=O)c1cccc2[nH]c(-c3ccncc3)nc12	Mtb FBA inh 35.5 (no result: Mtb hypoxia rep, Rv3671c protease, UGM FP inh) | Mtb FBA inh conf inactive | GDH-TPI counter-2 20.4
CCOc1ccc(C2C(C(=O)OC)=CN(C(C)c3ccccc3)C=C2C(=O)OC)cc1 (centres undefined)	Mtb FBA inh 71 | Mtb FBA inh conf active | GDH-TPI counter-2 active
COC(=O)C1=CN(Cc2ccc(OC)c(OC)c2)C=C(C(=O)OC)C1c1ccccc1F	Mtb FBA inh 91 (no result: Rv3671c protease) | Mtb FBA inh conf 61 | GDH-TPI counter-2 47
CCN(CC)c1ccc(C=NNC(=O)CCC(=O)NCc2ccccc2)c(O)c1	none (no result: FadD28 binding, Rv3671c protease, UGM FP inh, Mtb FBA inh, GDH-TPI counter-1)
S=C1NCC(Cc2ccccc2)N1CCc1cccc2ccccc12 (centres undefined)	none (no result: FadD28 binding, Rv3671c protease, UGM FP inh, Mtb FBA inh, GDH-TPI counter-1)
COc1ccc(OC)c(CCNC(=O)c2ccc3c(c2)N(Cc2ccccc2)CCS3)c1	none
CCN(CC)Cc1c(O)ccc2c(=O)c(Oc3ccccc3OC)coc12	Mtb FBA inh 71 | Mtb FBA inh conf active | GDH-TPI counter-2 active
COC(=O)c1ccc(C23CC4(C2)C(CN(C)C4c2ccccc2)C3c2ccc(Cl)nc2)cc1 (centres undefined)	none (no result: FadD28 binding, Rv3671c protease, UGM FP inh, Mtb FBA inh, GDH-TPI counter-1)
COc1cc2c(cc1OC)C(=O)N1C3c4cc(C)ccc4OCC3C(c3ccccc3)[C@]1(C)C(=O)N2 (some centres undefined)	none (no result: FadD28 binding, Rv3671c protease, UGM FP inh, Mtb FBA inh, GDH-TPI counter-1)
c1ccc(OCc2nnc3n2CCCCC3)cc1	none
N#Cc1c(-c2cccs2)cc(-c2cccnc2)nc1N	Mtb FBA inh 87.5 | Mtb FBA inh conf 102.3 | GDH-TPI counter-2 80.8
Clc1cccc(C=NNc2ncnc3ccccc23)c1	none (no result: FadD28 binding, Rv3671c protease, UGM FP inh, Mtb FBA inh, GDH-TPI counter-1)
Cc1ccnn1CC(=O)NN=Cc1cn[nH]c1-c1ccc(F)cc1	none (no result: FadD28 binding, Rv3671c protease, UGM FP inh, Mtb FBA inh, GDH-TPI counter-1)
COc1ccc(OC)c2c1CCC1(C2)NC(=O)NC1=O (centres undefined)	none (no result: Mtb hypoxia rep, Rv3671c protease, UGM FP inh, GDH-TPI counter-1)
Cc1cccc(C2C3C(=O)N(Cc4ccccc4)C(=O)C3[C@]3(CC(C)C)C(=O)N(c4cccc(F)c4)C(=O)N23)c1 (some centres undefined)	none (no result: FadD28 binding, Rv3671c protease, UGM FP inh, Mtb FBA inh, GDH-TPI counter-1)
N#Cc1ccc(-c2ccc(OCC(=O)NCCc3ccccc3)cc2)cc1	Mtb FBA inh 38 | Mtb FBA inh conf inactive | GDH-TPI counter-2 inactive
O=C(N/N=C/c1c(O)ccc2ccccc12)c1cccnc1	none (no result: Mtb hypoxia rep)
O=C(/C(=C\c1ccccc1)c1nc2ccccc2[nH]1)c1ccc(Cl)cc1	none
O=C(CCN1C(=O)C2C3C=CC(C3)C2C1=O)NC1CCCCC1 (centres undefined)	none (no result: Mtb hypoxia rep)
COc1ccc(CN2C(CC(=O)O)c3cc(F)ccc3S2(=O)=O)cc1 (centres undefined)	none (no result: FadD28 binding, Rv3671c protease, UGM FP inh, Mtb FBA inh, GDH-TPI counter-1)
COc1cccc2c(NN=Cc3ccccc3)cc(C)nc12	none (no result: FadD28 binding, Rv3671c protease, UGM FP inh, Mtb FBA inh, GDH-TPI counter-1)
C#CCOCCOCCOCCNc1nc(N2CCN(C(=O)CCCCCCCCCCNC(=O)Cn3cc(CC(C)O)nn3)CC2)nc(N2CCN(C(=O)CCCCCCCCCCNC(=O)Cn3cc(CC(C)O)nn3)CC2)n1 (centres undefined)	none (no result: FadD28 binding, Rv3671c protease, UGM FP inh, Mtb FBA inh, GDH-TPI counter-1)
CCCCSc1nc2c([nH]1)c(=S)n(C)c(=O)n2C	none (no result: Mtb hypoxia rep, Rv3671c protease, UGM FP inh)
Cc1ccc(C(=O)N/C(=C\c2cccnc2)c2nc3ccccc3[nH]2)cc1	none
CCC(C=NNc1ccc(S(=O)(=O)N2CCCC2)cc1[N+](=O)[O-])CC	none (no result: FadD28 binding, Rv3671c protease, UGM FP inh, Mtb FBA inh, GDH-TPI counter-1)
CCC1=C(OC(=O)N(CC)CC)N2C(=O)OC(=NCC(=O)OC)[C@]2(Cc2ccccc2)C2C1=CCC1C(=O)N(C)C(=O)C12 (some centres undefined)	none (no result: FadD28 binding, Rv3671c protease, UGM FP inh, Mtb FBA inh, GDH-TPI counter-1)
CCCCc1c(C)nc2cc(-c3ccco3)[nH]n2c1=O	none
Cc1c(OCC(=O)N2C[C@H]3C[C@@H](C2)c2cccc(=O)n2C3)ccc2c3c(c(=O)oc12)CCCC3	Mtb FBA inh 31 (no result: Mtb hypoxia rep) | Mtb FBA inh conf active | GDH-TPI counter-2 active
CCOc1ccccc1Oc1c(C)oc2c(CN3CCN(CCO)CC3)c(O)ccc2c1=O	Mtb FBA inh 80 | Mtb FBA inh conf inactive | GDH-TPI counter-2 inactive
CCN(CC)Cc1c(O)ccc2c(=O)c(-c3ccccc3)coc12	Mtb FBA inh 69 | Mtb FBA inh conf 61 | GDH-TPI counter-2 43
COC(=O)C1=CN(Cc2ccc(C)cc2)C=C(C(=O)OC)C1c1cc(OC)c(OC)c(OC)c1	Mtb FBA inh 33 | Mtb FBA inh conf 91 | GDH-TPI counter-2 73
COc1ccc2oc(C(=O)OCC(=O)NCCc3ccccc3)c(C)c2c1	Mtb FBA inh 31.6 | Mtb FBA inh conf 57.8 | GDH-TPI counter-2 43.0
Cc1ccc(CNC(=O)C2C3C=CC4(CN(Cc5cccnc5)C(=O)C24)O3)cc1 (centres undefined)	Mtb FBA inh 67.9 (no result: Mtb hypoxia rep) | Mtb FBA inh conf inactive | GDH-TPI counter-2 inactive
O=C(C1=CC(C2CC2)CC(OCCCCO)O1)N1CCN(Cc2ccccc2)CC1 (centres undefined)	none (no result: FadD28 binding, Rv3671c protease, UGM FP inh, Mtb FBA inh, GDH-TPI counter-1)
N#Cc1ccc(-c2ccc(OCC(O)Cn3nnc4ccccc43)cc2)cc1 (centres undefined)	Mtb FBA inh 30.8 (no result: Mtb hypoxia rep) | Mtb FBA inh conf active | GDH-TPI counter-2 active
Cc1cc(C)c2cc(C#N)c(NCCCNC(=O)c3cccnc3)nc2c1	Mtb FBA inh 47 (no result: Mtb hypoxia rep, Rv3671c protease, UGM FP inh) | Mtb FBA inh conf 32 | GDH-TPI counter-2 30
Cc1cc(OC(C)C(=O)NCc2ccccn2)c2c(C)cc(=O)oc2c1 (centres undefined)	Mtb FBA inh 103.3 | Mtb FBA inh conf inactive | GDH-TPI counter-2 inactive
Cc1ccc(NC(=S)/C(=C(\[O-])c2ccc(Cl)s2)[n+]2cccc(CO)c2)cc1C	none
ON=C1CC(O)Cc2nonc21 (centres undefined)	none (no result: FadD28 binding, Rv3671c protease, UGM FP inh, Mtb FBA inh, GDH-TPI counter-1)
O=C(O)c1[nH]c2ccccc2c1NS(=O)(=O)Cc1ccccc1	Mtb FBA inh 61 | Mtb FBA inh conf active | GDH-TPI counter-2 174
Cc1ccc(C=NNC(=O)CSc2nc3ccccc3n2Cc2ccccc2)o1	none (no result: FadD28 binding, Rv3671c protease, UGM FP inh, Mtb FBA inh, GDH-TPI counter-1)
O=[N+]([O-])c1ccc(C=Nn2c(CO)nc3ccccc32)s1	none (no result: FadD28 binding, Rv3671c protease, UGM FP inh, Mtb FBA inh, GDH-TPI counter-1)
COc1cc(OC)cc(C(=O)NCCNc2nc3cc(C)cc(C)c3cc2C#N)c1	Mtb FBA inh 31 | Mtb FBA inh conf inactive | GDH-TPI counter-2 inactive
CCc1cc(=O)oc2cc(C)cc(OCC(C)=O)c12	Mtb FBA inh 77.1 | Mtb FBA inh conf 56.1 | GDH-TPI counter-2 46.4
Oc1ccc(C2CNCCc3c2cc(O)c(O)c3Cl)cc1 (centres undefined)	Mtb FBA inh 40! | Mtb FBA inh conf inactive | GDH-TPI counter-2 inactive
CCOC(=O)N1CCc2cc(OC)c(OC)c3c2c1cc1cc(OC)c(OC)cc13	Mtb FBA inh 38 (no result: Mtb hypoxia rep, Rv3671c protease, UGM FP inh) | Mtb FBA inh conf inactive | GDH-TPI counter-2 inactive | GDH-TPI DR 5.5
